Source: PubChem BioAssay (several laboratories)
The list is not random: actives were taken first. Their share in the collection is about 4.1%.
PfHsp90 yeast 2 = growth inhibition of yeast expressing Plasmodium Hsp90 | S. cerevisiae expressing PfHsp90, BacTiter-Glo ATP, 48 h; yeast lacking PDR1 and PDR3 efflux regulators | inhibition, % at 9.4 µM | 310,000 compounds, 0.32% hits | AID 504621;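 active means every replicate shows inhibition above about 80%, whatever the replicate mean, limit read from the data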
tim10-1 inh = growth inhibitors of tim10-1 mutant yeast | inhibition, % at 20 µM | 330,000 compounds, 2.2% hits | AID 463190 | S. cerevisiae tim10-1 ts strain growth, BacTiter-Glo, 24 h;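 active means inhibition of at least 40%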;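 further: mutant grown at 25 °C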
TIM10 inh = inhibits growth of TIM10 yeast strain. inhibition, % at 10 µM. S. cerevisiae TIM10 strain growth, BacTiter-Glo luminescence, 24 h. AID 463195. 330,000 compounds, 1.4% hits;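 active means inhibition of 40% or more at the single tested concentration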;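 further: wild-type TIM10 isogenic control strain grown at permissive 25 °C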
NALP3 yeast inh = NALP3 inhibition in yeast; Yeast reconstituted NLRP3/ASC/caspase-1, beta-gal luminescence, 24 h; inhibition, % at 10 µM; 330,000 compounds, 0.39% hits; AID 2825;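 active means inhibition of 50% or more; inactive means inhibition below 50%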
NALP1 yeast inh = blocks the NALP1 inflammasome reconstituted in yeast; S. cerevisiae NALP1/ASC/caspase-1 growth, X-gal OD620, 72 h; inhibition, % at 10 µM; 280,000 compounds, 0.61% hits; AID 2071; in the data active means inhibition mostly above about 24%, no sharp cut-off; inactive means mostly below about 32%
tim23-1 inh = growth inhibitors of tim23-1 mutant yeast. S. cerevisiae tim23-1 growth, BacTiter-Glo luminescence, 24 h. inhibition, % at 20 µM. 330,000 compounds, 1.3% hits;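 active means growth inhibition of the mutant yeast at or above 50%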;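 further: temperature-sensitive mutant grown at 25 °C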
tim10-1 conf = tim10-1 yeast growth inhibition, confirmed. shares compounds with tim10-1 inh. S. cerevisiae tim10-1 ts strain growth, BacTiter-Glo, 24 h. inhibition, % at 20 µM. 7,400 compounds, 56% hits. AID 463213;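 active means inhibition of yeast growth at or above a set limit in either of two repeat tests at 20 µM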;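 further: tim10-1 mutant grown at permissive 25 °C to find synthetic lethal compounds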
Large screens that a line does not name were inactive (follow-up assays come after a bar, where shown).

Cc1ccc(Nc2c(-c3ccccc3O)nc3cnccn23)cc1	tim10-1 inh 40 | tim10-1 conf inactive
O=C(CCCNC(=O)c1ccc(Cl)cc1)Nc1nccs1	none (no result: NALP1 yeast inh)
Cc1nn(Cc2ccc(C(=O)Nc3ccccc3F)cc2)c(C)c1Cl	tim10-1 inh 40.8 | tim10-1 conf inactive
Cc1ccc(C)c(NC(=S)NNC(=O)c2csc3c2CCC(C)C3)c1 (centres undefined)	tim10-1 inh 44 (no result: NALP1 yeast inh) | tim10-1 conf 34
O=C(COC(=O)c1ccc[nH]c1=O)NCCCc1ccccc1	none (no result: NALP1 yeast inh)
Cc1cccc(Nc2nc(-c3sc(C)nc3C)cs2)c1	none
Cc1ccc(F)c([C@H]2C3C=CCC(c4ccccc4)C3C(=O)N2Cc2ccccc2)c1 (some centres undefined)	tim10-1 inh 44 | tim10-1 conf 31
CC(C)CC(NC(N)=O)C(=O)Nc1ccc(Cl)c(Cl)c1 (centres undefined)	none
CCc1nonc1NC(=O)c1oc2ccc(F)cc2c1C	none
COc1c(/C=C2\SC(=Nc3ccccc3Cl)NC2=O)cccc1[N+](=O)[O-]	tim10-1 inh 44 | tim10-1 conf 45
Fc1ccc(-c2nnc3ccc(N4CCCC4)nn23)cc1	none
Cc1cc(C)c(OCC(=O)Nc2ccc(S(=O)(=O)N3CCCC3)cc2)c(C)c1	tim10-1 inh 41 (no result: NALP1 yeast inh) | tim10-1 conf 39
COc1cccc(Nc2nc(C)nc3c2oc2ccccc23)c1	tim10-1 inh 43 | tim10-1 conf inactive
Cc1cccc(C(=O)OCC(=O)N2CCCCCC2)c1	none (no result: NALP1 yeast inh)
CCOC(=O)[C@H]1[C@H]2COc3ccc(Cl)cc3[C@@H]2N2C(=O)CNC(=O)[C@@]12C	none (no result: NALP1 yeast inh)
CCCN1C(=O)/C(=N\OCC(=O)NC23CC4CC(CC(C4)C2)C3)c2ccccc21	tim10-1 inh 42 | tim10-1 conf inactive
COc1ccc(-c2cc(-c3ccc(Cl)cc3)n[nH]2)c(O)c1	tim10-1 inh 41 | tim10-1 conf 45
O=C(NC1CCCc2ccccc21)C1CCN(S(=O)(=O)c2ccccc2)CC1 (centres undefined)	tim10-1 inh 40 | tim10-1 conf inactive
CCC(=O)c1ccc(N2CCCC2)c(F)c1	none
Cc1ccccc1NC(=S)N1CCC(C(=O)c2ccc(F)cc2)CC1	tim10-1 inh 42 | tim10-1 conf inactive
O=C(COC(=O)COc1ccc(Br)cc1)Nc1ccc2c(c1)OCCO2	none (no result: NALP1 yeast inh)
Cc1nn(Cc2ccc(Cl)cc2)c(C)c1NC(=O)c1noc2c1CCCCC2	tim10-1 inh 43.3 (no result: PfHsp90 yeast 2) | tim10-1 conf 43.8
C=C(C)CNC(=S)N=Nc1c(O)[nH]c2ccc([N+](=O)[O-])cc12	tim10-1 inh 42 | tim10-1 conf inactive
COc1cccc(-c2nn(-c3ccccc3)cc2CN(C)C(C)c2ccncn2)c1 (centres undefined)	tim10-1 inh 44 | tim10-1 conf inactive
Brc1ccc2ncc3ccccc3c2c1	none (no result: tim10-1 inh, TIM10 inh, NALP3 yeast inh, NALP1 yeast inh, tim23-1 inh)
CCOC(=O)N1CCN(c2c(F)cc3[nH]c(=S)[nH]c3c2Br)CC1	tim10-1 inh 57 | tim10-1 conf inactive
O=C(OCC(=O)N1CCN(c2ccccc2)CC1)c1nc(Cl)ccc1Cl	none (no result: PfHsp90 yeast 2, NALP1 yeast inh)
CC(Sc1nc2ccccc2c(=O)n1CC1CCCO1)C(=O)N(C)c1ccccc1 (centres undefined)	none (no result: PfHsp90 yeast 2, NALP1 yeast inh)
O=C(COc1coc(CN2CCCc3ccccc32)cc1=O)Nc1ccc([N+](=O)[O-])cc1	none (no result: NALP1 yeast inh)
CC(=O)Oc1ccc(/C=C2/SC(=S)N(Cc3ccccc3)C2=O)cc1	none
COC(=O)c1cccc(Nc2cc(C)nc(-c3ccccc3O)n2)c1	tim10-1 inh 62 | tim10-1 conf 35
CCN(C(=O)COC(=O)CCC(=O)c1ccccc1)c1c(N)n(Cc2ccccc2)c(=O)[nH]c1=O	none (no result: NALP1 yeast inh)
Cc1ccc(C(=O)COC(=O)CNC(=O)Cc2ccccc2)cc1	none
CC1=Nc2ccccc2/C1=C\c1nc(-c2ccc(F)cc2)oc1O	tim10-1 inh 53 | tim10-1 conf inactive
Cc1ccccc1OCC(=O)Nc1ccc(N2CCN(C)CC2)c(Cl)c1	none
COc1ccc(C(=O)Nc2ccc3c(c2)C(=O)c2ccccc2C3=O)cc1OC	none
Cc1ccc(OCC(O)Cn2c3ccccc3c3ccccc32)cc1 (centres undefined)	none
CCOCCOC(=O)c1ccc(NC(=O)C2COc3ccccc3O2)cc1 (centres undefined)	tim10-1 inh 42 | tim10-1 conf inactive
Cn1c(=O)c2c(nc(N/N=C/c3cccs3)n2Cc2ccccc2)n(C)c1=O	none
CCCN1/C(=C(\C#N)C2=NS(=O)(=O)c3ccccc32)N(C)c2ccccc21	none (no result: tim10-1 inh, TIM10 inh, NALP3 yeast inh, NALP1 yeast inh, tim23-1 inh)
O=C(COC(=O)c1cccc(S(=O)(=O)N2CCc3ccccc3C2)c1)NCc1ccco1	tim10-1 inh 41 | tim10-1 conf inactive
O=C(c1noc2c1CCc1ccccc1-2)N1CCOCC1	none (no result: NALP1 yeast inh)
CCCN(CCC)S(=O)(=O)c1cc(Br)cc2c1N(C(=O)CC)CC2	tim10-1 inh 46 (no result: PfHsp90 yeast 2) | tim10-1 conf 34
NNC(=O)c1n[nH]c2c1CC(C1CCCCC1)CC2 (centres undefined)	none (no result: NALP1 yeast inh)
CCOC(=O)C1CCCN(S(=O)(=O)c2ccc3c(c2)CC(C)N3C(=O)C2CC2)C1 (centres undefined)	none
CCC(C)c1ccc(NC(=O)CN(C)CC(=O)Nc2cccc(OC)c2)cc1 (centres undefined)	none
CCCCSc1nc2c(c(C(F)(F)F)c1C#N)CCC2	none
O=C(C1COc2ccccc2O1)N1CCN(c2nc3c(F)cc(F)cc3s2)CC1 (centres undefined)	tim10-1 inh 40 (no result: NALP1 yeast inh) | tim10-1 conf inactive
Clc1ccc(NNc2ccnc3cc(Cl)ccc23)cc1	none (no result: PfHsp90 yeast 2)
CCN1CCN(c2ccc(S(=O)(=O)N3CCOCC3)cc2NC(=O)CCC(C)C)CC1	none (no result: NALP1 yeast inh)
COC(=O)COc1ccc(S(=O)(=O)N2CCN(c3ccccc3F)CC2)cc1C	tim10-1 inh 41 | tim10-1 conf 31
CN(C)S(=O)(=O)c1cccc(NC(=O)CCCC2CCCCC2)c1	tim10-1 inh 41 | tim10-1 conf inactive
CCN(CC(=O)NC1CCS(=O)(=O)C1)c1ccc([N+](=O)[O-])cc1C#N (centres undefined)	none (no result: NALP1 yeast inh)
Cc1ccc(F)c([C@H]2[C@@H]3C=CCC[C@@]3(C)C(=O)N2Cc2ccccc2)c1	tim10-1 inh 45 (no result: PfHsp90 yeast 2) | tim10-1 conf 42
O=C(c1noc2c1CCc1ccccc1-2)N1CCCc2ccccc21	tim10-1 inh 41.7 | tim10-1 conf inactive
O=C(CCC(=O)N1CCN(c2ccc(Cl)c(Cl)c2)CC1)c1ccccc1	tim10-1 inh 42 | tim10-1 conf inactive
CC(=O)N1CCOc2ccc(S(=O)(=O)N3CCN(c4cc(C)ccc4C)CC3)cc21	tim10-1 inh 43 | tim10-1 conf 34
Cn1c(N2CCOCC2)nc(-c2ccccc2)c1-c1ccccc1	tim10-1 inh 45.9 | tim10-1 conf 39.2
COC(=O)COc1ccc(S(=O)(=O)N2CCCCCC2)cc1C	none
